Source: PubChem BioAssay (several laboratories)
This is a sample that favours compounds with a hit; in the whole collection about 2.7% have one here.
Mcl-1 Bim block – inhibitors of Bim peptide binding to Mcl-1, primary screen, biochemical, bead-based flow cytometry, multiplex. Induced myeloid leukemia cell differentiation protein Mcl-1 (Homo sapiens), Q07820. AID 1009, 2008. hit rate 0.1% among 190,000. inhibition, % at 10 µM. Bim peptide-Mcl-1 binding; in the data active = inhibition above about 40%;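 note: 0% = no compound tracer wells and 100% = peptide blocker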
14-3-3 Bad PPI – inhibitors of 14-3-3 zeta/Bad binding, primary screen, biochemical, TR-FRET, bovine 14-3-3 zeta | 14-3-3 protein zeta/delta (Bos taurus), P63103 | TR-FRET 14-3-3zeta/Dy647-pBad peptide displacement, 1 h | inhibition, % at 21.7 µM | hit rate 0.71% among 220,000 | AID 781, 2007;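 active = inhibition above about 70%, limit read from the data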;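 note: 0% = full 14-3-3 plus peptide FRET controls and 100% = background without 14-3-3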
Target sequence (P63103 whole entry, looked up): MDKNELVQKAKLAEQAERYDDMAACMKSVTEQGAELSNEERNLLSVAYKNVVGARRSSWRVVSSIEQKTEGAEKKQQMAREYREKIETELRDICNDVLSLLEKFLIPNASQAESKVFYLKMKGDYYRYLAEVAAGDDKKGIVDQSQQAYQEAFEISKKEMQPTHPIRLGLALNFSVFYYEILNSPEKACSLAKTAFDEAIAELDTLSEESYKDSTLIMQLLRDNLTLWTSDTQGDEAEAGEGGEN
Pf gamet viab – late stage P. falciparum gametocyte viability inhibitors, primary screen, ATP luminescence, HTS; P. falciparum stage V gametocytes, 24 h; inhibition, % at 10.9 µM; hit rate 0.065% among 150,000;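 active = inhibition above the mean plus 3 SD of compounds within the control limits, set per campaign, cut at about 38% in these data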;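 note: 0% = DMSO wells and 100% = medium only without gametocytes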
eIF4E 4G PPI – eIF4E–eIF4G protein interaction inhibitors, primary screen, biochemical, uHTS, TR-FRET, eIF4GI fragment. AID 782, 2007. TR-FRET eIF4E-eIF4GI(517-606) binding, 2 h. inhibition, % at 21.7 µM. hit rate 0.37% among 220,000;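 active = inhibition above about 30%, limit read from the data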;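 note: 0% = full FRET control wells and 100% = background wells lacking eIF4GI fragment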
Mcl1-Bid inh – Mcl-1/Bid binding inhibitors, primary screen, biochemical, TR-FRET, 1536-well. hit rate 0.97% among 220,000. TR-FRET Mcl-1/Bid-Dy647 peptide binding. inhibition, % at 21.7 µM;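 active = compounds that cut the binding signal by more than half at the single screening dose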;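 note: His-tagged Mcl-1 with europium anti-His antibody binding Bid BH3 peptide; 0% = Mcl-1 plus peptide wells and 100% = peptide-only wells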
Mcl1-Noxa inh – Mcl-1/Noxa binding inhibitors, primary screen, biochemical, TR-FRET, 1536-well; hit rate 1.5% among 220,000; TR-FRET Mcl-1/Noxa peptide binding, 2 h; inhibition, % at 21.7 µM; Induced myeloid leukemia cell differentiation protein Mcl-1 (Homo sapiens), Q07820; AID 1022, 2008;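 active = compounds that cut the protein-peptide binding signal by more than 50% relative to plate controls in a single-dose test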;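 note: His-tagged Mcl-1 with rhodamine Noxa BH3 peptide and terbium anti-His antibody; 0% = Mcl-1 plus Noxa peptide wells and 100% = peptide-only wells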
* hit, by the source's call; · = no result given.

SMILES | Mcl-1 Bim block | 14-3-3 Bad PPI | Pf gamet viab | eIF4E 4G PPI | Mcl1-Bid inh | Mcl1-Noxa inh
O=C1NC(=O)N(c2ccccc2)C(=O)/C1=C\c1ccc([N+](=O)[O-])o1 | · | 57 | · | 14 | 10 | 63*
CN1C(=O)NC(=O)/C(=C/c2ccc([N+](=O)[O-])s2)C1=O | · | 6 | -11 | 1 | -51 | 53*
CCCCn1c(O)c(C=NC2CC3CCC2(C)C3(C)C)c(=O)[nH]c1=O (stereo not drawn) | -3 | -2 | · | 3 | -12 | -25
O=Cc1c(C(=O)O)n(Cc2ccc(Cl)cc2)c2ccccc12 | -11 | 0 | 21 | -1 | -16 | 65*
COc1cccc(C(=O)C2CCCN(Cc3cccc4c3OCO4)C2)c1 (stereo not drawn) | -1 | -8 | 3 | 3 | -23 | -2
CCN(CC)C(=O)c1ccc(NC(=O)Nc2ccccc2F)cc1 | 0 | -3 | 42* | -7 | -13 | 8
CCN(CC)C(=O)c1ccc(NC(=O)CCCSc2ccccc2)cc1 | 1 | 1 | -22 | -2 | -19 | 12
